From PubChem BioAssay AID1347077 (National Center for Advancing Translational Sciences (NCATS), 2019)
In all, about 44,000 compounds went through this assay and fewer than 10 were called active. The call rests on the fitted dose curve; in most records, active means well fitted activation curve with a large enough effect; inconclusive means small, poorly fitted or top-dose-only effect, or another doubt; inactive means no such curve, though single readings can be large or run the other way. Not all results are given here.

Each molecule was assayed against Beta-2 adrenergic receptor (Homo sapiens) (UniProt P07550) (assay: qHTS assay of beta-arrestin-biased ligands of beta2-adrenergic receptor: NCGC Sytravon Library Screen). Settings: HTLA Tango cells, beta-arrestin recruitment, luciferase luminescence, 18 h; series mostly up to 46.1 µM.
Chain of Beta-2 adrenergic receptor (Homo sapiens) (P07550 whole entry, looked up): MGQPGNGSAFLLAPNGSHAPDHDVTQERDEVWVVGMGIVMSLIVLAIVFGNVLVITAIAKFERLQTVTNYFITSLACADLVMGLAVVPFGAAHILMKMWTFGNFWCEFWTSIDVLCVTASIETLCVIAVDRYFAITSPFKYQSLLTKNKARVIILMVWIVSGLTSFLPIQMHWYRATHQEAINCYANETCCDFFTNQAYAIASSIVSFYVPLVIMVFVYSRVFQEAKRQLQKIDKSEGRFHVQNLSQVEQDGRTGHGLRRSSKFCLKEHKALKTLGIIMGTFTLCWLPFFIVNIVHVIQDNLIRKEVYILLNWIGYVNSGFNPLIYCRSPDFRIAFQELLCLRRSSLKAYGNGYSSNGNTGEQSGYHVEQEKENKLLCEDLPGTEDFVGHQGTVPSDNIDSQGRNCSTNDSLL
From the text: The concept of biased agonism is an emerging concept of molecular pharmacology which proposes that seven transmembrane receptors (7TMRs) or G protein-coupled receptors (GPCRs), exist in multiple signaling conformations and complexes and that ligands (either agonists or antagonists) can induce signaling biased responses for distinct signal transduction cascades. […] Furthermore, accumulating evidence over the last decade has drawn attention to a novel function of beta-arrestins as signal transducers that scaffold various signaling molecules upon activation of 7TMRs. […] This beta-arrestin-biased signaling presumably leads to distinct physiological outcomes from those by G protein activation. Additionally, the active receptor conformations which prefer on this beta-arrestin signaling are likely different from those activating G protein signaling. […] The goal of this screening project will be to discover and optimize novel beta-arrestin-biased ligands for beta2-AR signaling. A luminescent cell-based assay for beta2-AR-mediated agonism, known as the Tango assay, has been validated in which ligand binding of a recombinant beta2-AR and subsequent recruitment of a recombinant beta-arrestin lead to the release of the transcriptional activator tTA, which upregulates transcription of a tTA-responsive luciferase gene. […] Compounds from the NCGC Sytravon Library collection were screened as a concentration-titration series that ranged from 46 microM to 0.6 nM. NIH Molecular Libraries Probe Production Network [MLPCN] NIH Chemical Genomics Center [NCGC] MLPCN Grant: Fast-track/HHSN271700800025C PI: Bryan Roth and Bob Lefkowitz
Tango cells were dispensed into white, solid, tissue-culture-treated 1536-well plates at 1500 cells/well in DMEM, containing 1% fetal bovine serum (FBS). Then, 23 nL of compounds or DMSO were delivered to each well using a pin tool. Plates were incubated at 37 degrees C, 5% CO2 for 18 hr. Then 2.5 uL luminescent substrate mix (in-house prepared: 150 mM Tris-Cl, pH 7.6, 3 mM MgCl2, 1% Triton X-100, 5 mM DTT, 0.5 mM CoA, 0.15 mM ATP, 0.44 mM D-luciferin, final concentrations) was added to each well. Plates were then incubated for 15 minutes at room temperature, and subsequently measured on a ViewLux plate reader for luminescent signal using a clear filter with a 10 second exposure and 2x binning. The %Activity was determined from the corrected luminescence values. […] Concentration-response curves were fitted to the signals arising from the resulting luminescence. The concentration-effect curves were then classified based on curve quality (r2), response magnitude and degree of measured activity, and compounds were subsequently categorized based on their curve class.

outcome, inactive:
COC(=O)NNC(=O)C1CCC(C)CC1 (stereo not drawn), CCc1nnc2c3ccccc3nc(N3CCN(c4ccc(C)cc4C)CC3)n12, CCOc1ccc(CNC(=O)Cn2cc3c(n2)-c2c(oc(C(=O)N4CCCC4)c2C)CC3)cc1, CCOCCc1nn2c(=O)cc(COC(=O)CNC(=O)c3ccc(C(C)(C)C)cc3)nc2s1, CCC(=O)N1CCc2cc(Br)cc(S(=O)(=O)NCc3ccc(Cl)cc3)c21, Cc1nc2nc(NCc3cccc(Br)c3)[nH]n2c(=O)c1Cc1ccccc1, COc1ccc(NC(=O)C(c2ccccc2)N2Cc3ccccc3C2=O)cc1 (stereo not drawn), Cc1nc2sc(C)c(C)n2c(=O)c1S(=O)(=O)NCCc1ccc(Cl)cc1, CCOc1ccc(OCC)c(NS(=O)(=O)c2ccc3[nH]c(=O)ccc3c2)c1, COc1ccc(S(=O)(=O)NCCSc2nnnn2-c2ccccc2)cc1, Cc1ccccc1CNC(=O)CCCn1nc(C)c2sc3ccccc3c2c1=O, COc1cccc(N2CC(NC(=O)/C=C\c3ccccc3)CC2=O)c1 (stereo not drawn), O=C(CSc1ncc(-c2ccccc2)[nH]1)Nc1ccc(F)cc1F, COc1ccc(Cl)cc1NC(=O)CCC(=O)c1ccc(C)cc1, Cc1c(NC(=O)C(C)(C)C)cccc1-c1nc2ccccc2s1, Cc1nn(CC(=O)O)c(=O)c2cc3cc(F)ccc3n12, CCc1ccc(N(CC)C(=O)CCn2cnc3onc(-c4ccc(F)cc4)c3c2=O)cc1, COc1ccc(CCNC(=O)c2cnc3sc(N4CCCCCC4)nn3c2=O)cc1OC, CCCn1c(=N)c(C(=O)NCc2ccccc2)cc2c(=O)n3cccc(C)c3nc21, COc1ccc(CCNC(=O)c2cc(=O)c3c(C)cc(C)cc3o2)cc1OC, Cc1ccc(S(=O)(=O)N2CCc3cc(C(=O)Nc4ccc(Cl)cc4C)ccc32)cc1, COc1cccc(NC(=O)CSC2=Nc3ccccc3C3=NC(CC(=O)NC4CCCCC4)C(=O)N23)c1 (stereo not drawn), CCCCOc1ccc(CNC(=O)c2ccc3c(c2)N(C)C(=O)C2CCCCN32)cc1 (stereo not drawn), COc1ccccc1NC(=O)c1oc2ccccc2c1NC(=O)C(C)C, COc1ccc(CCNc2ncnc3onc(-c4ccc(Cl)cc4)c23)c(OC)c1, Cc1csc2nc(COC(=O)c3ccc(NC(=O)COc4ccccc4F)cc3)cc(=O)n12, COc1ccc(N2CCN(C(=O)C3CCCN(C(=O)c4cc5sccc5n4C)C3)CC2)cc1 (stereo not drawn), O=C(COc1ccccc1F)OCc1cc(=O)n2nc(C3CCCCC3)sc2n1, CCC1CCCCN1Cc1c(O)ccc2c(=O)c(Oc3ccccc3Cl)c(C(F)(F)F)oc12 (stereo not drawn), Cc1cc(=O)n(CC(=O)Nc2cccc([N+](=O)[O-])c2)c(-n2nc(C)cc2C)n1, CCOC(=O)c1c(C)[nH]c(CCC(=O)NCCCN2CCN(c3cc(C)ccc3C)CC2)c1C, COc1cc(Nc2nc(-c3ccc(OC)c(OC)c3)nc3ccccc23)cc(OC)c1, Cc1cc(C)cc(OC(C)C(=O)Nc2nc3c(s2)CCCC3)c1 (stereo not drawn), COCCn1c(SCC(=O)c2cc(C)ccc2C)nc2cc(C(=O)NC3CCCC3)ccc2c1=O, CCOc1ccccc1NC(=O)CCn1cnnn1, Cc1ccc(N(C)C(=O)C2CCN(S(=O)(=O)c3ccc4c(c3)CCCN4C(=O)C3CCC3)CC2)cc1, CC(=O)Nc1ccc(S(=O)(=O)NCC2CCC(C(=O)NCCc3ccccc3)CC2)cc1 (stereo not drawn), CCOc1ccccc1C(=O)NC1(C(F)(F)F)C(=O)Nc2c1c(=O)[nH]c(=O)n2-c1ccc(F)cc1 (stereo not drawn), CCN(CC)S(=O)(=O)c1nnc(NC(=O)COc2ccccc2Cl)s1, COc1ccc(-c2cccc(NS(=O)(=O)c3cc(C)c(OC)c(C)c3C)c2)nn1, O=C(NC1(C(F)(F)F)N=C(c2ccccc2)N(C2CCCCC2)C1=O)c1ccccc1F (stereo not drawn), Cc1ccc(CCNC(=O)c2ccc3c(c2)nc2n3CCC(C)C2)cc1 (stereo not drawn), Cc1ccccc1NC(=O)Cn1c(=O)n(CCCCC(=O)NCc2ccccc2Cl)c(=O)c2ccccc21
